PubChem BioAssay (NCATS)
Results filed as inconclusive are left out. A number with no mark means an inactive call. Activity calls are given as the source filed them. The call rests on the fitted dose curve; in most records, active means well fitted inhibition curve with a large enough effect; inconclusive means small, poorly fitted or top-dose-only effect; inactive means flat fitted curve, though single readings scatter.

Each compound was assayed on PC15 (assay: qHTS profiling for inhibitors of Plasmodium falciparum proliferation (AID 504749; further: nearly all actives have a fitted effect of over 60% in size;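 on activity, negative = inhibition: 0% = DMSO vehicle and full inhibition = artemisinin control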)). Settings: P. falciparum in erythrocytes, SYBR Green DNA, 72 h; series mostly up to 28.7 µM; activity, negative = inhibition: at the top concentration.
Method in brief: (§1)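 Three-day growth assay of blood-stage parasites in erythrocytes (0.3% parasitemia, 2.5% hematocrit) at 37 C, 5% CO2, quantified by SYBR Green DNA staining after overnight detergent lysis.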
Potency means the concentration at half of the fitted maximal effect.

| SMILES | activity, negative = inhibition | Potency |
| --- | --- | --- |
| O=C(O)CCCCC(=O)O | -3.51% |  |
| CCOC(=O)n1ccn(C)c1=S | 11% [at 12.8 µM] |  |
| COc1cc(NS(C)(=O)=O)ccc1Nc1c2ccccc2nc2ccccc12 |  | 2.82 µM (active) |
| C[C@]12CC[C@@H]3c4ccc(O)cc4CC[C@H]3[C@@H]1CC[C@@H]2O | 2.7% |  |
| NCCC(O)(P(=O)(O)O)P(=O)(O)O | 2.76% |  |
| CCN1CCC[C@H]1CNC(=O)c1c(OC)ccc(Br)c1OC | -10.2% |  |
| CCN1CCN(c2cc3c(cc2F)c(=O)c(C(=O)O)cn3C2CC2)CC1 | -3.49% |  |
| Oc1c(Cl)cc(Cl)cc1Sc1cc(Cl)cc(Cl)c1O | 6.53% |  |
| CC(=O)Oc1ccc(C(=C2CCCCC2)c2ccc(OC(C)=O)cc2)cc1 | 12.2% |  |
| CC(=O)OCC(=O)NCCCOc1cccc(CN2CCCCC2)c1 | 5.49% |  |
| CCOC(=O)/C=C(C)/C=C/C=C(C)/C=C/c1c(C)cc(OC)c(C)c1C | -13.2% |  |
| CC(C)NC[C@@H](O)COc1cccc2ccccc12 |  | 8.91 µM (active) |
| CCN(CC)C(=O)N1CCN(C)CC1 | 2.94% [at 12.8 µM] |  |
| Nc1ccc(/C=C/c2ccc(N)cc2S(=O)(=O)O)c(S(=O)(=O)O)c1 | 3.19% |  |
| CCN1CCCC1=O | 10.3% |  |
| CCN(CC)CCNC(=O)COc1ccc(Cl)cc1 | -2.89% |  |
| Cc1c(F)c(N2CCNC(C)C2)cc2c1c(=O)c(C(=O)O)cn2C1CC1 (configuration not stated) | 4.15% |  |
| CC(C)(Oc1ccc(Cl)cc1)C(=O)O | 9.63% |  |

| SMILES | activity, negative = inhibition | Potency |
| --- | --- | --- |
| CCCCC1=NC2(CCCC2)C(=O)N1Cc1ccc(-c2ccccc2-c2nn[nH]n2)cc1 | -24.3% |  |
| CCCCCCCCCCCCCCCCOP(=O)([O-])OCC[N+](C)(C)C | -21.3% |  |
| C#C[C@]1(OC(C)=O)CC[C@H]2[C@@H]3CCC4=C[C@@H](OC(C)=O)CC[C@@H]4[C@H]3CC[C@@]21C | 3.23% |  |
| CCCn1c(=O)[nH]c(=O)c2[nH]cnc21 | 3% |  |
| CC(O)C(=O)O (configuration not stated) | 12.2% |  |
| CCCCc1nc(Cl)c(CO)n1Cc1ccc(-c2ccccc2-c2nn[nH]n2)cc1 | -11.9% |  |
| O=C(OCCOCCO)c1ccccc1Nc1cccc(C(F)(F)F)c1 | 3.09% [at 12.8 µM] |  |
| c1ccc(-c2ccc(C(c3ccccc3)n3ccnc3)cc2)cc1 (configuration not stated) |  | 11.2 µM (active) |
| Cc1cccn2c(=O)c(-c3nnn[nH]3)cnc12 | 1.36% |  |
| NCCc1ccn[nH]1 | 14.1% [at 12.8 µM] |  |
| O=C1OC(c2ccc(O)cc2)(c2ccc(O)cc2)c2ccccc21 | 7.4% |  |
| CN1C(CCl)Nc2cc(Cl)c(S(N)(=O)=O)cc2S1(=O)=O (configuration not stated) | -5.86% |  |
| COc1cc(C(=S)N2CCOCC2)cc(OC)c1OC | -5.27% |  |
| C[C@H]1[C@H](NC(=O)/C(=N/OC(C)(C)C(=O)O)c2csc(N)n2)C(=O)N1S(=O)(=O)O (stereo in doubt) | 7.91% [at 12.8 µM] |  |
| NCCCC[C@H](N[C@@H](CCc1ccccc1)C(=O)O)C(=O)N1CCC[C@H]1C(=O)O | 3.84% [at 12.8 µM] |  |
| CC(C)(CO)[C@@H](O)C(=O)NCCCO | 8.64% |  |
| Cc1ccnc(NS(=O)(=O)c2ccc(N)cc2)n1 | 9.16% [at 12.8 µM] |  |
| Nc1ccc(C(=O)O)cc1 | 9.22% |  |

These compounds were tested on PC26 in the same assay as above. Settings: P. falciparum in erythrocytes, SYBR Green DNA, 72 h; series mostly up to 28.7 µM; activity, negative = inhibition: at the top concentration.
Method in brief: as §1

| SMILES | activity, negative = inhibition | Potency |
| --- | --- | --- |
| O=C(O)CCCCC(=O)O | -0.437% |  |
| CCOC(=O)n1ccn(C)c1=S | 4.77% [at 12.8 µM] |  |
| COc1cc(NS(C)(=O)=O)ccc1Nc1c2ccccc2nc2ccccc12 |  | 5.36 µM (active) |
| C[C@]12CC[C@@H]3c4ccc(O)cc4CC[C@H]3[C@@H]1CC[C@@H]2O | -6.54% |  |
| NCCC(O)(P(=O)(O)O)P(=O)(O)O | -0.357% |  |
| CCN1CCC[C@H]1CNC(=O)c1c(OC)ccc(Br)c1OC | -8.28% |  |
| CCN1CCN(c2cc3c(cc2F)c(=O)c(C(=O)O)cn3C2CC2)CC1 | -1.8% |  |
| Oc1c(Cl)cc(Cl)cc1Sc1cc(Cl)cc(Cl)c1O | 6.99% |  |
| CC(=O)Oc1ccc(C(=C2CCCCC2)c2ccc(OC(C)=O)cc2)cc1 | 8.49% |  |
| CC(=O)OCC(=O)NCCCOc1cccc(CN2CCCCC2)c1 | 3.75% |  |
| CCN(CC)C(=O)N1CCN(C)CC1 | 0.734% [at 12.8 µM] |  |
| Nc1ccc(/C=C/c2ccc(N)cc2S(=O)(=O)O)c(S(=O)(=O)O)c1 | -11.4% |  |
| CCN1CCCC1=O | -12.9% |  |
| Cc1c(F)c(N2CCNC(C)C2)cc2c1c(=O)c(C(=O)O)cn2C1CC1 (configuration not stated) | 11% |  |
| CC(C)(Oc1ccc(Cl)cc1)C(=O)O | -1.8% |  |
| CCCCCCCCCCCCCCCCOP(=O)([O-])OCC[N+](C)(C)C | 3.79% |  |

| SMILES | activity, negative = inhibition | Potency |
| --- | --- | --- |
| C#C[C@]1(OC(C)=O)CC[C@H]2[C@@H]3CCC4=C[C@@H](OC(C)=O)CC[C@@H]4[C@H]3CC[C@@]21C | 1.52% |  |
| CCCn1c(=O)[nH]c(=O)c2[nH]cnc21 | 10.1% |  |
| CC(O)C(=O)O (configuration not stated) | -8.02% |  |
| O=C(OCCOCCO)c1ccccc1Nc1cccc(C(F)(F)F)c1 | -0.0597% [at 12.8 µM] |  |
| c1ccc(-c2ccc(C(c3ccccc3)n3ccnc3)cc2)cc1 (configuration not stated) |  | 12 µM (active) |
| Cc1cccn2c(=O)c(-c3nnn[nH]3)cnc12 | 14.3% |  |
| NCCc1ccn[nH]1 | 6.21% [at 12.8 µM] |  |
| O=C1OC(c2ccc(O)cc2)(c2ccc(O)cc2)c2ccccc21 | -3.63% |  |
| CN1C(CCl)Nc2cc(Cl)c(S(N)(=O)=O)cc2S1(=O)=O (configuration not stated) | -11.1% |  |
| COc1cc(C(=S)N2CCOCC2)cc(OC)c1OC | 9.36% |  |
| C[C@H]1[C@H](NC(=O)/C(=N/OC(C)(C)C(=O)O)c2csc(N)n2)C(=O)N1S(=O)(=O)O (stereo in doubt) | -8.16% [at 12.8 µM] |  |
| NCCCC[C@H](N[C@@H](CCc1ccccc1)C(=O)O)C(=O)N1CCC[C@H]1C(=O)O | 3.76% [at 12.8 µM] |  |
| CC(C)(CO)[C@@H](O)C(=O)NCCCO | -1.62% |  |
| Cc1ccnc(NS(=O)(=O)c2ccc(N)cc2)n1 | -3.91% [at 12.8 µM] |  |
| Nc1ccc(C(=O)O)cc1 | -5.38% |  |
